Assay results: PubChem BioAssay (NCI)
This is part of a sample that, as a whole, favours compounds with a hit. Of some 83,000 tested, about 20% had one in any assay.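 Compound tested at a single concentration for 48 hours in 96-well plates; a percent growth value below 10 was scored as active.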 A number with no mark means an inactive call. Activity calls are given as the source filed them.

Columns and labels:
Test in all cases: NCI-60 one-dose screen, 48 h (100 = growth as untreated, 0 = no growth, -100 = all killed)
Settings in all cases: 10 µM unless noted
DU-145 prostate = tested on: DU-145 prostate
K-562 leukemia = tested on: K-562 leukemia
MALME-3M melanoma = tested on: MALME-3M melanoma
MDA-MB-231 breast = tested on: MDA-MB-231 breast
RXF 393 renal = tested on: RXF 393 renal
SF-268 CNS = tested on: SF-268 CNS
SF-295 CNS = tested on: SF-295 CNS
SF-539 CNS = tested on: SF-539 CNS
UACC-257 melanoma = tested on: UACC-257 melanoma
M14 melanoma = tested on: M14 melanoma

SMILES	growth (DU-145 prostate)	growth (K-562 leukemia)	growth (MALME-3M melanoma)	growth (MDA-MB-231 breast)	growth (RXF 393 renal)	growth (SF-268 CNS)	growth (SF-295 CNS)	growth (SF-539 CNS)	growth (UACC-257 melanoma)	growth (M14 melanoma)
O=c1c2cc(F)ccc2sc2c(N3CCCCC3)nc3ccccc3c12	107%	112%	104%	98.9%	104%	102%	101%	102%	97.3%	96.8%
CCOC(=O)c1cn2ncnc(Oc3ccc(NC(=O)NCCN4CCOCC4)c(Cl)c3)c2c1C	109%	98.3%	91.5%	100%	94.2%	94.9%	98.4%	95.6%	95.8%	91.3%
COc1ccc(/C=N/Nc2cc(=O)[nH]c3ccc(C)cc23)cc1	105%	79.5%	114%	126%	95.4%	115%	96.2%	101%	105%	86.3%
CCN(CC)Cc1cc(Nc2c3ccc(Cl)cc3nc3ccc(OC)cc23)ccc1O	62.6%	3.14% (active)	112%	45.7%	-12.6% (active)	43.9%	72.5%	58.7%	-39.4% (active)	-67.5% (active)
CN1CCN(c2ccc(-c3cc4c(Nc5ccc(F)c(Cl)c5)ncnn4c3)cn2)CC1	58.1%	11.7%	50.3%	77.3%	101%	98.7%	103%	68%	105%	83.8%
COc1ccc(/C=C2\Oc3cc(OCCN4CCC(Cc5ccccc5)CC4)ccc3C2=O)cc1OC	82.5%	7.36% (active)	52.7%	53.5%	48%	79.8%	82.6%	83%	73.3%	30.2%
CC1CN(C2CCCCC2)C(=S)N(c2ccccc2)C1=O (stereo not given)	115%	117%	119%	115%	123%	102%	103%	103%	109%	108%
CNCCCC12CCC(c3ccccc31)c1ccccc12	103%	80.6%	82.6%	80.2%	61.7%	92.5%	100%	99.2%	95.9%	80.4%
COc1ccc(-c2nc3sc(-c4ccccc4)cn3n2)cc1	83.5%	23.8%	67.6%	47%	75.3%	71.8%	61.8%	75.2%	71.8%	28.4%
O=C(Nc1ccc(Cl)cc1F)c1cc(Cl)ccc1O	12.5%	4.51% (active)	-32.2% (active)	-34.5% (active)	-12.7% (active)	7.67% (active)	-69.5% (active)	4.82% (active)	-17.9% (active)	-12.3% (active)
CCOC(=O)c1cnn2c3ccccc3n(S(=O)(=O)c3ccc(OC)cc3)c12	14.8%	11.2%	60.7%	10.2%	-6.6% (active)	44.7%	14.1%	-3.57% (active)	80.1%	25.3%
COc1ccc(C2CC(c3ccc(Nc4ccnc5cc(Cl)ccc45)cc3)=NN2C=O)cc1 (stereo not given)	73.4%	17.4%	62%	78.8%	76.7%	58%	51.5%	94.6%	93.5%	50.5%
N#Cc1c(-c2ccc(Cl)cc2)nc2c(c(-c3ccccc3)nn2-c2ccccc2)c1-c1ccc(O)cc1	50.8%	8.36% (active)	61.5%	36.5%	-27% (active)	46.6%	1.71% (active)	11.2%	85.2%	38.3%
COc1cc(OCc2cccc(-c3ccc(C(O)c4nccs4)cc3)c2C)cc(OC)c1CNCCNC(C)=O (stereo not given)	111%	77.2%	86%	101%	107%	97.5%	103%	101%	99%	99.6%
c1ccc2c(c1)Nc1ccncc1S2	118%	112%	111%	87.8%	4.28% (active)	99.3%	101%	84.4%	108%	95.1%
COc1cc(C2CC(c3ccc(SC)cc3)=NN2C(C)=O)cc(OC)c1OC (stereo not given)	91%	31.1%	59.6%	85.3%	77.7%	77.2%	44.1%	78.1%	79.4%	44.3%
NC1=NC(c2cccc(Br)c2)c2sc3ccc(Cl)cc3c2N1 (stereo not given)	111%	86.6%	95.6%	88.4%	110%	94%	103%	108%	98.8%	98.4%
CNC(C)[C@H]1CCC2C3CCC4C[C@@H](N(C)C(=O)c5ccccc5)CC[C@]4(C)C3CC[C@@]21C (stereo not given in full)	61.4%	-2.77% (active)	-42.1% (active)	-1.29% (active)	-67% (active)	-9.75% (active)	24.3%	-61.2% (active)	-12.6% (active)	-36.6% (active)
COc1ccc(NC(=O)n2nc(/C=C\c3ccc(O)c(OC)c3)cc2/C=C\c2ccc(O)c(OC)c2)cc1	27.2%	9.25% (active)	51.9%	36.5%	23%	41.8%	51.6%	6.72% (active)	75.2%	4.97% (active)
COc1ccc(N)c(N)c1	111%	97.8%	91.7%	105%	105%	117%	99.1%	97.4%	114%	101%
N#Cc1c(Nc2cccc(Cl)c2)sc(C(=O)c2cc3cc(Cl)ccc3o2)c1N	30.6%	51.9%	101%	75.6%	105%	67.7%	123%	84%	102%	105%
COc1cc(/C=C/c2ccccc2)cc(OC)c1	94.3%	93%	105%	91%	118%	92.7%	95.7%	93.1%	103%	101%
COc1ccc(/C=C(\C#N)n2nnc3c(F)cccc32)cc1	2.45% (active)	12.1%	36.8%	21%	-21.3% (active)	39.7%	5.51% (active)	-27.4% (active)	62.6%	-16.2% (active)
CN1C(=C2C(=O)OC(C)(C)OC2=O)CCC1C(=O)NCc1ccc(Cl)cc1Cl (stereo not given)	107%	97.5%	102%	99.5%	108%	101%	96.4%	96%	87%	98.2%
Cc1ccc(-c2nc(N3CCN(C(=O)c4ccc(OC(F)(F)F)cc4)CC3)c3ccccc3n2)cc1	90.8%	70%	104%	84.3%	88.5%	71.9%	93.9%	98.2%	99.3%	94.9%
CCCCCCNC(=O)Oc1ccc(/C(=C(\C)c2ccc(Cl)cc2)c2ccc(OCCN(CC)CC)cc2)cc1	73.5%	2.67% (active)	49.3%	65%	49.7%	62%	84.9%	72.3%	6.29% (active)	-4.87% (active)
FC(F)(F)c1cc(Nc2ccc3c(OCCCN4CCOCC4)cccc3n2)ccc1Cl	55.9%	-31.6% (active)	54.3%	10.1%	23.9%	54.6%	0.167% (active)	36.2%	96.6%	40.4%
